Compound activity: PubChem, National Center for Advancing Translational Sciences (NCATS)
Rows were chosen to be rich in hits. Some 11% of all compounds tested hit in one or more screens of this group.
Vaccinia Venus: qHTS for Stage-Specific Inhibitors of Vaccinia Orthopoxvirus: Venus Reporter Primary qHTS. Potency, µM (series often up to 36.5 µM), inactives show at the top dose activity change, negative = inhibition, usual class: inhibitors. Vaccinia virus Venus reporter expression, fluorescence. actives 0.46% (n = 330,000); calls by dose curve; tested in A549 cells; also: % is scaled to controls: 0 for no effect and ±100 for the full control effect; nearly all actives have a fitted effect of over 30% in size
VACV mCherry inh: qHTS for Stage-Specific Inhibitors of Vaccinia Orthopoxvirus: mCherry Reporter Primary qHTS | Potency, µM (doses to about 36.5 µM), for inactives: at the highest dose activity change, negative = inhibition, hits mostly inhibitors | Vaccinia virus mCherry reporter infection, fluorescence | actives 0.63% (n = 310,000); calls by dose curve; tested in A549 cells; also: % is scaled to controls: 0 for no effect and ±100 for the full control effect; nearly all actives have a fitted effect of over 35% in size
Pf growth 48h: Primary qHTS for delayed death inhibitors of the malarial parasite plastid, 48 hour incubation; AID 504832, 2011; Potency, µM (top dose mostly 28.7 µM), for the others: at the highest dose activity change, negative = inhibition, actives largely listed as inhibitors; P. falciparum luciferase growth in erythrocytes, 48 h; actives 5.9% (n = 310,000); also: % is scaled to controls: 0 for no effect and ±100 for the full control effect
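First compound was added to culture medium, then infected red cells at 0.1% parasitemia and 2% hematocrit (final). After incubation at 37 C under 5% CO2, luciferase detection reagent was dispensed and light output recorded.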
HCV inh: qHTS Assay for Inhibitors of Hepatitis C Virus (HCV); Huh7.5.1 HCVcc-Cre infection, luciferase reporter, 44 h; Potency, µM (highest dose often 41.8 µM), inactives show at the highest dose activity change, negative = inhibition, actives largely listed as inhibitors; actives 3.4% (n = 340,000); also: % is scaled to controls: 0 for no effect and ±100 for the full control effect
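Compounds are dispensed onto cells plated 4 h earlier at 1,000 per well, with HCVcc-Cre virus (about 0.5 moi) added next. Following 44 h of culture, luminescent signal is measured for 15 sec after 15 min with substrate at room temperature.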
NS1 function inh: qHTS Assay for Inhibitors of Influenza NS1 Protein Function. actives 0.4% (n = 270,000). Potency, µM (titrated, usually from 46.1 µM), for inactives: at the top dose activity, positive = more growth. AID 2326, 2010; calls by dose curve; also: actives are rising curves; nearly all actives have a fitted effect of over 50% in size
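Recovery from NS1-induced slow growth read by OD600 in budding yeast switched to galactose assay medium (pH 6.0, -URA) at 1:100 dilution. Compound 23 nl per well; the matching strain lacking NS1 serves as control.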
Pf growth 96h: Primary qHTS for delayed death inhibitors of the malarial parasite plastid, 96 hour incubation; P. falciparum luciferase reporter growth, 96 h; Potency, µM (doses to about 28.7 µM), for inactives: top-dose activity change, negative = inhibition, actives largely listed as inhibitors; actives 6.9% (n = 320,000); AID 504834, 2011; also: % is scaled to controls: 0 for no effect and ±100 for the full control effect
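Parasite growth measured via integrated firefly luciferase reporter in P. falciparum. Infected erythrocytes at 2% hematocrit, 0.05% parasitemia final were treated 96 hours at 37 C under 5% CO2, and luminescence was read.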
* marks the source's active call; other numbers are inactive results; i = inactive; ? = inconclusive; / = no result given. Unless noted, calls follow the shape of the dose curve; as a rule, active = well fitted inhibition curve with a large enough effect; inconclusive = small, poorly fitted or top-dose-only effect, or another doubt; inactive = no such curve, though single readings can be large or run the other way. Potency is read from the fitted curve at half-maximal effect.

SMILES	Vaccinia Venus	VACV mCherry inh	Pf growth 48h	HCV inh	NS1 function inh	Pf growth 96h
COc1ccc(N(C(=O)CCl)C(C(=O)NCCc2ccccc2)c2cccs2)cc1 (stereo unspecified)	?	-21%	15µM*	5.6µM*	-27%	103%
C[C@H]1CCC[C@]2(C)C[C@H]3OC(=O)C(CN4CCCCCC4)[C@H]3C=C12 (stereo partly specified)	/	/	?	?	12%	?
COc1cccc(NC(=O)CN(C)C(C)C(=O)Nc2ccc(S(=O)(=O)N3CCCC3)cc2)c1 (stereo unspecified)	-26%	-9%	9.3µM*	-12%	-10%	4.7µM*
CCN(CC)C(=O)C1=C(C)N(Cc2ccc(C(C)(C)C)cc2)C(=O)C(CC(=O)NC(c2ccccc2)c2ccccc2)C1 (stereo unspecified)	13µM*	?	/	/	/	/
Cc1nc(C)c(-c2csc(Nc3ccc(F)cc3)n2)s1	-18%	?	95%	4.5µM*	/	22%
NC(=S)N/N=C\c1c2ccccc2cc2ccccc12	?	?	-3%	13µM*	8%	-16%
COc1ccccc1/C=C/C(=O)NC(=S)Nc1ccc(S(=O)(=O)N(C)c2ccccc2)cc1	6%	/	?	24%	20%	?
COc1ccc(CN2C(=O)C(CC(C)C)Nc3ncnc(N4CCN(c5ccccn5)CC4)c32)cc1 (stereo unspecified)	?	-16%	?	0%	/	?
COc1cc(-c2nc3ccccn3c2NCc2ccccc2)ccc1SC1CCCCC1	?	?	5.2µM*	?	/	?
OCCC1CN(Cc2ccccc2-c2ccco2)CCN1Cc1ccccc1 (stereo unspecified)	-24%	?	?	-2%	3%	9.3µM*
Cc1ccc(C)c(S(=O)(=O)N2CCN(C(=O)Cc3c(F)cccc3Cl)CC2)c1	-2%	-15%	?	-23%	/	-8%
CCOC(=O)c1ccc(N2C(=O)C3CC=CCC3C2=O)cc1 (stereo unspecified)	-5%	i	18%	-3%	6%	25%
COc1cccc(O)c1CN1CCC(C(=O)Nc2ccc(Oc3cccnc3)cc2)CC1	-17%	i	?	?	15%	11%
O=C(Nc1ccc(Oc2ccccc2)cc1)c1ccc(F)c(S(=O)(=O)N2CCN(c3ccccc3F)CC2)c1	-25%	-26%	/	/	/	/
NC(=S)N=Nc1c(O)n(CCCl)c2ccccc12	1µM*	?	?	?	-1%	?
COc1ccc(OC)c(S(=O)(=O)Nc2ccc(-c3ccc4nncn4n3)cc2)c1	10µM*	8.9µM*	19%	?	/	?
CN(C)CCn1c2c(c(SCC(=O)Nc3ccc4c(c3)OCCO4)nc1=O)CCCC2	-11%	-15%	?	-2%	/	-7%
NC(=O)N(N)c1nc(N2CCCC2)nc(N2CCCC2)n1	/	/	11%	36%	/	-17%
COc1cc(NC(=O)Cc2ccccc2)ccc1NC(=O)c1ccccc1	-18%	-7%	12%	?	-13%	10µM*
O=C(NCCN1CCCCCC1)C1CCCN1S(=O)(=O)c1cccc2nsnc12 (stereo unspecified)	-2%	-1%	1.7µM*	10%	1%	?
CCN1CCN(C(=O)c2cc3ccc(OC)cc3[nH]2)CC1	/	/	99%	11%	2%	130%
COc1cccc(-c2c(C(=O)N/N=C/c3ccco3)nnn2-c2nonc2N)c1	/	/	20%	5%	7%	4%
Cc1ccc(SCCC(=O)OCn2nnc3ccccc3c2=O)cc1	-9%	i	25%	12%	/	24%
Cc1ccc2nc3ccc(N4CCCC4)nn3c(=O)c2c1	?	/	171%	12%	-3%	4.7µM*
COc1ccc(-n2c3c(cc(C(=O)NNc4ccccc4)c2=O)C(=O)CC(C)(C)C3)cc1	-6%	-10%	-52%	-4%	/	-5%
